The values that follow come from PubChem BioAssay (NCI).

Each structure is given as a SMILES string. The panel holds about 79,000 compounds, 15% with a hit somewhere; the sample as a whole holds those more often. Unmarked numbers belong to inactive results. No stated cut-off is given here; in the data, active means growth inhibition above about 70%; inactive means the rest.

A short description of the assay: NCI Yeast Anticancer Drug Screen. Data for the bub3 strain (AID 167). The following applies: S. cerevisiae bub3 mutant strain, at 50.0 µM, stronger effect = higher value. An outline of the steps: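 Growth of a checkpoint-deficient yeast mutant is measured after compound exposure. Values represent inhibition relative to vehicle.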
For `CC1c2c(cc(=O)n(C)c2O)C(=O)N1Cc1ccccc1` (stereo not given), the growth inhibition was 2.45%. To `Cc1cc(C)[n+]([O-])c(C)c1` belongs -19.4%; to `Cc1cc2c(=O)cc(-c3ccc(C(F)(F)F)cc3)oc2c(C(=O)O)c1C`, 0.4%; to `CCOC(=O)C1(C(=O)OCC)C2C=CC(C2)C1C(=O)OC` (stereo not given), 8.45%. Next, `CC(NC(=O)C(C)(C)C)c1ccc2c(c1)OCCO2` (stereo not given): 4.3%; `CCOC(=O)/C(N=Nc1ccc(O)cc1)=C(\C)O`: -1.2%. On to `CCOC(=O)CCC(NC(=O)c1ccc(OCc2ccc3nc(OC)c(OC)nc3c2)cc1)C(=O)OCC` (stereo not given), for which the growth inhibition was -4.75%.

For `Cc1cc(C)c(CSc2cc(N)nc(N)c2N)c(C)c1`, the growth inhibition was 6.9%. For the compound `[O-][n+]1c2ccc(Cl)cc2nc2ccc(Cl)cc21`, the growth inhibition is 1.45%. Regarding `CCC(/C=N\NC(=O)CCCC(=O)N/N=C/C(CC)CC)CC`, the growth inhibition is 5.8%. To `O=C(Nc1ccccn1)OCCCl` belongs -28.2%. For the compound `Nc1nc(Cc2ccccc2)cs1`, the growth inhibition is 3.35%. Next, `O=C(O)C(O)c1c[nH]c2ccccc12` (stereo not given): -11.4%. Next, `CC(=O)Oc1c(C)c2c(O)c3c1C1=C(OCOC1=C(C)C3=O)/C(C)=C\C(C)(O)C(O)C(C)C(O)C1C(=O)OC(C(C)C1O)C(C)(O)/C=C/C=C(C)C(=O)N2` (stereo not given): 9.7%; `COc1ccc(CC2OCCC3c4ccccc4NC23)cc1OC` (stereo not given): 3%. Next, `CS(=O)(=O)Nc1cccc(C(=O)NN)c1`: -11.7%; `O=C1c2ccccc2-c2ccc(-c3ccc4c5c(cccc35)C(=O)c3ccccc3-4)c3cccc1c23`: -31.3%; `CCCCCCCCCCCCCC(=O)Oc1ccc([N+](=O)[O-])cc1`: -9.2%. For `S=C=Nc1ccc(CSc2nc3ccccc3[nH]2)cc1`, the growth inhibition was 9.4%. `CCCCCCC(=O)/C=C/c1ccc(Cl)cc1`: the growth inhibition is 16.2%. Take `Cc1n(C)nn[n+]1C`: the growth inhibition is 7.9%. Next, `CC(=O)OC1CCC2(C)C(CCC3C2CC(OC(C)=O)C2(C)C(C(C)CCC(c4ccccc4)c4ccccc4)CCC32)C1` (stereo not given): 0.15%; `CCOC(=O)C(C#N)=C1CC(C)OC(C)C1` (stereo not given): 17.4%; `CCCCCCCCCCCCCCCCCC(=O)c1ccc(OC)c(OC)c1`: -24.4%. Next, `O=C1NC(c2ccccc2)C1N(Cc1ccccc1)Cc1ccccc1` (stereo not given): 12.8%. For `CCOC(=O)C(CC)(C(=O)OCC)C(C)CC` (stereo not given), the growth inhibition is -7.55%. To `CC1(C(N)=O)CCC1` belongs 10.2%; to `CCSC(SCC)C(NC(C)=O)C(O)C(O)COC(=O)c1ccccc1` (stereo not given), 1.35%. Take `O=C(O)C1Cc2c([nH]c3ccccc23)C(c2ccccc2)N1` (stereo not given): the growth inhibition is -16.8%. To `O=C(Nc1ccccc1)C1CC2C=CC1C2` (stereo not given) belongs -7.3%; to `CCOC(=O)c1nc2c(n(O)c1=N)CCC/C2=N\O`, 3.8%. To `NC(=O)ON=C1CCN(Cc2ccccc2)CC1` belongs 10.2%. Next, `O=C(O)C(O)C(O)C(O)C(O)C(O)CO.[NH-]C1CCCCC1[NH-].[Pt+2]` (stereo not given): 6.15%; `CC1(C)CCCCC1=O`: 26.1%.

With `O=S(=O)(c1ccc(NC(=S)N2CCOCC2)cc1)N1CCCCC1`, the growth inhibition is -5.95%. To `CCOP(=O)(OCC)C(C)(CC)NC1=NC(C(F)(F)F)(C(F)(F)F)NC(=O)N1` (stereo not given) belongs -0.5%; to `COc1ccc(NC(=O)CC(=O)n2nc(C)c(N=Nc3ccccc3C(=O)O)c2C)cc1`, -1.35%. For the compound `CC1(C#N)CCCC(c2ccccc2)(c2ccccc2)C1=O` (stereo not given), the growth inhibition was 23.9%. Next, `CC(=O)c1nc(C#N)c(N)o1`: -20.2%; `COC(=O)C(CO)NC(=O)C(CC(C)C)NC(=O)C(CC(C)C)NC(=O)OCc1ccccc1` (stereo not given): -5.1%.
